The values below come from PubChem BioAssay (NCATS).

Inconclusive results are not listed. A call without a number means that no potency is given here. Active and inactive are the calls of the source. The call rests on the fitted dose curve; in most records, active means well fitted cell-killing curve with a large enough effect; inconclusive means small, poorly fitted or top-dose-only effect, or effect the other way; inactive means no such curve, though single readings can be large or run the other way.
Potency means the concentration at half of the fitted maximal effect.

The assay is described as follows: qHTS of pediatric cancer cell lines to identify multiple opportunities for drug repurposing: Confirmatory screen for Saos-2 cells (AID 1347127). Further: nearly all actives have a fitted effect of over 60% in size. The following applies: Saos-2 osteosarcoma cell viability; series mostly up to 45.9 µM. The source says:
Drug repurposing or repositioning has been offered as a strategy for drug development in oncology programs. This approach has special potential for childhood cancers and other rare or orphan diseases, where the expected return on new drug development has been a disincentive to pharmaceuticals.
In this project we exploit the poly-pharmacology of drugs to discover new indications via phenotypic screening of a panel of 19 well-characterized cell lines derived from solid tumors seen in children and adolescents. The goal is to identify approved drugs with previously unrecognized anticancer properties that has the potential to reveal new mechanisms and biological processes involved in carcinogenesis or drug resistance. We employed a titration-based paradigm (quantitative high-throughput screening or qHTS), where all compounds were tested at multiple concentrations for their effect on cell viability. Concentration-response curves (CRCs) were derived directly from the primary screen, and both potency and efficacy values were used to identify compounds with robust bioactivity profiles. We screened the NIH Chemical Genomics Center (NCGC) Pharmaceutical Collection (NPC) and Mechanism Interrogation Plate (MIPE) small molecule collections of approved and investigational compounds against these cell lines; and measured metabolically active cells after 48 hours of compound treatment as a proxy for cell viability.
Assay Submitter: Nathalia J. Martinez, National Center for Advancing Translational Sciences, National Institutes of Health, Rockville, MD, USA; email: natalia.martinez@nih.gov
[1] Shen, M et al. Quantitative high-throughput phenotypic screening of pediatric cancer cell lines identifies multiple opportunities for drug repurposing. Oncotarget 2017 Dec 19;9(4):4758-4772. PMID 29435139.
The cells were obtained from University of North Carolina (UNC), Pediatric Preclinical Testing Program (PPT), and Coriell Institute (CI).
qHTS cell viability assay:
Cells were assayed in growth media at a density of 500-1,000 cells/well. Five microliters of cells were dispensed into 1,536-well, white, solid-bottom, TC-treated plates (Greiner Bio One) using a multidrop dispenser and incubated at 37 degrees C, 5% CO2, under a humidified atmosphere for 5 hours. Twenty-three nanoliters of compounds and controls (neutral control DMSO or positive control bortezomib at final concentration of 2.3 µM) were subsequently transferred by Kalypsys pintool. For primary screens, the MIPE collection was tested at 11-point dilutions (final concentrations range from 0.78 nM to 46 µM) and the NPC collection at 8-point dilutions (final concentrations range from 0.59 nM to 46 µM). Compounds tested in follow-up screens were assayed at 11-point dilutions. Cells were incubated for 48 hours, followed by addition of 3 µL of CellTiter-Glo (Promega). After a 15 min incubation at room temperature, samples were analyzed for luminescence intensity using a ViewLux High-throughput CCD imager equipped with clear filters.
`Cc1cn[nH]c1`: the Potency result was “inactive”.

As to `Cc1c(CN2CCN(C(=O)C(C)C)CC2)sc2c(N3CCOCC3)nc(-c3cnc(N)nc3)nc12`, the Potency is 928 nM (active).

Regarding `Cn1cnc2c(F)c(Nc3ccc(Br)cc3Cl)c(C(=O)NOCCO)cc21`, the Potency entry was “inactive”.

With `COc1cc(Nc2ncc3c(n2)-c2ccc(Cl)cc2C(c2c(F)cccc2OC)=NC3)ccc1C(=O)O`, the Potency is 18500 nM (active).

Consider `Oc1cccc(-c2nc(N3CCOCC3)c3oc4ncccc4c3n2)c1`, for which the Potency is 380 nM (active).

Regarding `COc1ccc(-c2oc3cc(OC)ccc3c2C(=O)c2ccc(C#N)cc2)cc1`, the Potency entry is “inactive”.

Turning to `CCC(C)(C)C(=O)O[C@H]1C[C@@H](C)C=C2C=C[C@H](C)[C@H](CC[C@@H]3C[C@@H](O)CC(=O)O3)[C@H]21`, the Potency was 2330 nM (active).

With `O=NN(CCCl)C(=O)NCCCl`, the Potency entry was “inactive”.

For `Nc1nc2c(ncn2COCCO)c(=O)[nH]1`, the Potency entry is “inactive”.

Consider `O=C(NOC[C@H](O)CO)c1ccc(F)c(F)c1Nc1ccc(I)cc1F`, for which the Potency result is “inactive”.

As for `C#Cc1cccc(Nc2ncnc3cc(OCCOC)c(OCCOC)cc23)c1`, the Potency result is “inactive”.

For the compound `CNCc1ccc(-c2[nH]c3cc(F)cc4c3c2CCNC4=O)cc1`, the Potency result was “inactive”.

Take `COc1ccc(-c2ccc3c(N4CCOC[C@H]4C)nc(N4CCOC[C@H]4C)nc3n2)cc1CO`: the Potency was 928 nM (active).

Consider `NC(=O)c1ccc(I)c([N+](=O)[O-])c1`, for which the Potency entry is “inactive”.

Consider `O=C(c1cc(Cc2n[nH]c(=O)c3ccccc23)ccc1F)N1CCN(C(=O)C2CC2)CC1`, for which the Potency result is “inactive”.

`NCCCC(N)(C(=O)O)C(F)F` (centres undefined): the Potency result was “inactive”.

As for `CCN(CC)CCCC(C)Nc1ccnc2cc(Cl)ccc12` (centres undefined), the Potency result is “inactive”.

For the compound `CN1CCN(CCCN2c3ccccc3Sc3ccc(C(F)(F)F)cc32)CC1`, the Potency is 20800 nM (active).

In the case of `CCC(C)n1ncn(-c2ccc(N3CCN(c4ccc(OC[C@H]5CO[C@](Cn6cncn6)(c6ccc(Cl)cc6Cl)O5)cc4)CC3)cc2)c1=O` (some centres undefined), the Potency result was “inactive”.

`OC(CN1CCC(Cc2ccc(F)cc2)CC1)c1ccc(Cl)cc1` (centres undefined): the Potency result is “inactive”.

Consider `Cc1oncc1C(=O)Nc1ccc(C(F)(F)F)cc1`, for which the Potency entry was “inactive”.

Consider `Cn1cnc([N+](=O)[O-])c1Sc1ncnc2nc[nH]c12`, for which the Potency entry is “inactive”.

Take `Cc1c(C)c2c(c(C)c1O)CCC(C)(COc1ccc(CC3SC(=O)NC3=O)cc1)O2` (centres undefined): the Potency entry was “inactive”.

Turning to `C[C@]1(c2nc3c(C(N)=O)cccc3[nH]2)CCCN1`, the Potency entry was “inactive”.
